Assay [1] addresses T1, Serine/threonine-protein kinase TBK1 (Homo sapiens) (UniProt Q9UHD2).
T1 sequence (whole entry): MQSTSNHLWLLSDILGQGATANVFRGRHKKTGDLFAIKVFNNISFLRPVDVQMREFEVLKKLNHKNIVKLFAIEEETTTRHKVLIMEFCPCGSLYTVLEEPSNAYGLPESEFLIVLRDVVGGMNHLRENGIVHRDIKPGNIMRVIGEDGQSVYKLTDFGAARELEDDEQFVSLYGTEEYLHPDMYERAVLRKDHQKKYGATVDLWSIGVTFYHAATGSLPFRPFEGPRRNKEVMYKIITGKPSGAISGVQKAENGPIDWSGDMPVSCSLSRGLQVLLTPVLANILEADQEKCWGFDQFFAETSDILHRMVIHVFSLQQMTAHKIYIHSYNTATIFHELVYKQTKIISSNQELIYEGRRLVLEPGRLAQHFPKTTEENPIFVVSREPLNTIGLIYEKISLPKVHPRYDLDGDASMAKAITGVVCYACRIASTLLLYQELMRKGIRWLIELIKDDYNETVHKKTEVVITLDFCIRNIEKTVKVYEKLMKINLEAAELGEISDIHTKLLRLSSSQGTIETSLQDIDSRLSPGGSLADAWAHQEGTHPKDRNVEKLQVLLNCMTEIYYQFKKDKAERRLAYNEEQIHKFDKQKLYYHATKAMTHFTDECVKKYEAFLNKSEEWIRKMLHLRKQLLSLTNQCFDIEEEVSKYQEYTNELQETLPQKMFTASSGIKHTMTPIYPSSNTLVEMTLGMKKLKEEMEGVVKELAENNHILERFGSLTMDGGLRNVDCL
The note with it: at 10 µM.

Assay [2] deals with T2, TGF-beta receptor type-1 (Homo sapiens) (UniProt P36897).
T2 sequence (whole entry): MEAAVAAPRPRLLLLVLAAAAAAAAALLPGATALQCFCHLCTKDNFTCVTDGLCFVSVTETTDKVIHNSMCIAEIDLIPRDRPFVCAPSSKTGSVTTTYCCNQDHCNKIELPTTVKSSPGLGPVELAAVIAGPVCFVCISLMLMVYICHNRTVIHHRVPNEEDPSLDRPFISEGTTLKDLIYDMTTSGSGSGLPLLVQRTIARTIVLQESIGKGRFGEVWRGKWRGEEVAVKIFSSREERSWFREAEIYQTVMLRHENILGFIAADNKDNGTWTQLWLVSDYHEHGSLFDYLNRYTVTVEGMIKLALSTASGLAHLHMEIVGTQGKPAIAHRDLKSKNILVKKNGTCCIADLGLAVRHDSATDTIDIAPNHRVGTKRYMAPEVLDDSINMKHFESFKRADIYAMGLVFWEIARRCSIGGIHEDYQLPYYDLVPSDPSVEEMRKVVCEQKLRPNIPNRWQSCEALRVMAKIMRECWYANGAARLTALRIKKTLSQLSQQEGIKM
The settings on record: at 1 µM.

Assay [3] addresses T2, TGF-beta receptor type-1 (Homo sapiens). The settings on record: at 10 µM.
The target of assay [4] is Insulin-like growth factor 1 receptor (Homo sapiens) (UniProt P08069). The note with it: at 1 µM.
Chain of Insulin-like growth factor 1 receptor (Homo sapiens) (P08069 31-736 limits assumed): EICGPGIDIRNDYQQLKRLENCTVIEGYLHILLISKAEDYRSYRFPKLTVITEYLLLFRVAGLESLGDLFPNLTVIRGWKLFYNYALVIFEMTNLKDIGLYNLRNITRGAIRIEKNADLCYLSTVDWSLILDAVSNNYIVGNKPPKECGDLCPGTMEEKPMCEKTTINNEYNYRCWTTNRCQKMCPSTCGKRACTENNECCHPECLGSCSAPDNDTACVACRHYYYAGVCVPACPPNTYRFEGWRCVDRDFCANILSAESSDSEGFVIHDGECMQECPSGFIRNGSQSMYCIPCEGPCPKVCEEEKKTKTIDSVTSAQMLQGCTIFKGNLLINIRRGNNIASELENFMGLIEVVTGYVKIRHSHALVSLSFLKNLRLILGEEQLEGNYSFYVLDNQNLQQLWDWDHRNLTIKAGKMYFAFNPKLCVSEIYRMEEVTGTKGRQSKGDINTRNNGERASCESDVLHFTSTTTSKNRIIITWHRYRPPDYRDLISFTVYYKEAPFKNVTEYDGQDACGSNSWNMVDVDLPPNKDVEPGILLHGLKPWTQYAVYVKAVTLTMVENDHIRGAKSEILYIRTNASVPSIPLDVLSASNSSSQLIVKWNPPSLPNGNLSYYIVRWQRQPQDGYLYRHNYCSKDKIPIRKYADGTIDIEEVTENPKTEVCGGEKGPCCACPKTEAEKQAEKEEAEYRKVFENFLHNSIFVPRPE
Chain of Insulin-like growth factor 1 receptor (Homo sapiens) (P08069 741-1367 limits assumed): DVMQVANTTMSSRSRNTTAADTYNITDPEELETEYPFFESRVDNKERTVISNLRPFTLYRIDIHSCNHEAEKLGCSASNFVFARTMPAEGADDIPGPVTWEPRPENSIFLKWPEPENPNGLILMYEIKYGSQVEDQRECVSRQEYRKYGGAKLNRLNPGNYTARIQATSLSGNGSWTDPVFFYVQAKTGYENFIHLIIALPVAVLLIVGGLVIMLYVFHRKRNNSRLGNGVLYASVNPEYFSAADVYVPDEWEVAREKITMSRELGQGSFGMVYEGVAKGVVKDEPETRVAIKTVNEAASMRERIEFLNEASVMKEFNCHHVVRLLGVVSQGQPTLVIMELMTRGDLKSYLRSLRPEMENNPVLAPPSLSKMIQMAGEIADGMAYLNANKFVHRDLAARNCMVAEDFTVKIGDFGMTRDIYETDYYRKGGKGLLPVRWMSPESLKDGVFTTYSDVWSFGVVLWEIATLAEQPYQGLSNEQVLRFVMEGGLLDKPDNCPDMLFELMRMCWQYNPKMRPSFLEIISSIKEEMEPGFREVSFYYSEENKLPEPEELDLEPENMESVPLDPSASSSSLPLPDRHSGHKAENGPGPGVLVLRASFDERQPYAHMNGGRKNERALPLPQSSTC
For assay [5] the target is unchanged. The note with it: at 10 µM.
For assay [6], the target named is T3, Inhibitor of nuclear factor kappa-B kinase subunit alpha (Homo sapiens) (UniProt O15111).
T3 sequence (whole entry): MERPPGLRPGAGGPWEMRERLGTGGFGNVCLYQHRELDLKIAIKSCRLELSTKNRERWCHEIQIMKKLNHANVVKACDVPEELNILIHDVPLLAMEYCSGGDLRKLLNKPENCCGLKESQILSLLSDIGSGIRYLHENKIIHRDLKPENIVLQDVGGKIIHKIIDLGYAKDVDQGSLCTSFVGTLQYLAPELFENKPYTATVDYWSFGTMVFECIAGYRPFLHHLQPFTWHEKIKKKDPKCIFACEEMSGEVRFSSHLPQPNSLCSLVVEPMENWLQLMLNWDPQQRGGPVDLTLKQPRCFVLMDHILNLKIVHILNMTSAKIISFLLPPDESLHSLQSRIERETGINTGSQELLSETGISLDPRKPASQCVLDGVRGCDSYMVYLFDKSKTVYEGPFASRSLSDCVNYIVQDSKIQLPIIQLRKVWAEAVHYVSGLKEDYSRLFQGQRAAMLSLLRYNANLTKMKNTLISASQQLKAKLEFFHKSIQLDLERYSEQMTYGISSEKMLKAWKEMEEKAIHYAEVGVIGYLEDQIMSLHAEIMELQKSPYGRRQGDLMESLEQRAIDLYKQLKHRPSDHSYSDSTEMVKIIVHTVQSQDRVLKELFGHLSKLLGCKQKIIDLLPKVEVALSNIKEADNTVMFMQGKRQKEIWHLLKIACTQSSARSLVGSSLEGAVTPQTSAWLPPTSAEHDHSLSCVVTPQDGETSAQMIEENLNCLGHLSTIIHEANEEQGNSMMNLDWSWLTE
The settings on record: at 1 µM.

The target in assay [7] is T3, Inhibitor of nuclear factor kappa-B kinase subunit alpha (Homo sapiens). The settings on record: at 10 µM.
The target in assay [8] is T4, Inhibitor of nuclear factor kappa-B kinase subunit beta (Homo sapiens) (UniProt O14920).
T4 sequence (whole entry): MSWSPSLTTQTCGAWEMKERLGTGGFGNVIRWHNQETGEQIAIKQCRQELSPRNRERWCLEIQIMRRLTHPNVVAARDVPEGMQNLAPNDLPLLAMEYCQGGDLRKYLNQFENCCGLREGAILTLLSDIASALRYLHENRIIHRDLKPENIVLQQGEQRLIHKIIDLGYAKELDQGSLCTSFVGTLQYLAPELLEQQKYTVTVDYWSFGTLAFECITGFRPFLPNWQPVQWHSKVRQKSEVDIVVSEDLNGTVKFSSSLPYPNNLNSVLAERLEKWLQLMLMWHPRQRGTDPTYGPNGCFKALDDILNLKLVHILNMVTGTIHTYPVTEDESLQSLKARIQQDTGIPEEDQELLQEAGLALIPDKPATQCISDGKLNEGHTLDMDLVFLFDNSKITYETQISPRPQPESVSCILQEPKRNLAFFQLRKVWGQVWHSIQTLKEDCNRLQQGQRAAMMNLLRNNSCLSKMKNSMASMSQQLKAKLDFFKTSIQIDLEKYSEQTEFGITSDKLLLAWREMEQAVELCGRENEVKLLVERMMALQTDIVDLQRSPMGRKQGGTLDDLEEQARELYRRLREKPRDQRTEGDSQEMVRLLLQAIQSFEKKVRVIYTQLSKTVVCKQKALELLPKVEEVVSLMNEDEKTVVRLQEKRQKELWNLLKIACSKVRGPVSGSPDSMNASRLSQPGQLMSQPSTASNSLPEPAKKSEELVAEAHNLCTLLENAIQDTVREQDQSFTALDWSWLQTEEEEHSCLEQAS
The note with it: at 1 µM.

Assay [9] addresses T4, Inhibitor of nuclear factor kappa-B kinase subunit beta (Homo sapiens). The note with it: at 10 µM.
For assay [10], the target named is Insulin receptor (Homo sapiens) (UniProt P06213). The note with it: at 1 µM.
Chain of Insulin receptor (Homo sapiens) (P06213 28-758 limits assumed): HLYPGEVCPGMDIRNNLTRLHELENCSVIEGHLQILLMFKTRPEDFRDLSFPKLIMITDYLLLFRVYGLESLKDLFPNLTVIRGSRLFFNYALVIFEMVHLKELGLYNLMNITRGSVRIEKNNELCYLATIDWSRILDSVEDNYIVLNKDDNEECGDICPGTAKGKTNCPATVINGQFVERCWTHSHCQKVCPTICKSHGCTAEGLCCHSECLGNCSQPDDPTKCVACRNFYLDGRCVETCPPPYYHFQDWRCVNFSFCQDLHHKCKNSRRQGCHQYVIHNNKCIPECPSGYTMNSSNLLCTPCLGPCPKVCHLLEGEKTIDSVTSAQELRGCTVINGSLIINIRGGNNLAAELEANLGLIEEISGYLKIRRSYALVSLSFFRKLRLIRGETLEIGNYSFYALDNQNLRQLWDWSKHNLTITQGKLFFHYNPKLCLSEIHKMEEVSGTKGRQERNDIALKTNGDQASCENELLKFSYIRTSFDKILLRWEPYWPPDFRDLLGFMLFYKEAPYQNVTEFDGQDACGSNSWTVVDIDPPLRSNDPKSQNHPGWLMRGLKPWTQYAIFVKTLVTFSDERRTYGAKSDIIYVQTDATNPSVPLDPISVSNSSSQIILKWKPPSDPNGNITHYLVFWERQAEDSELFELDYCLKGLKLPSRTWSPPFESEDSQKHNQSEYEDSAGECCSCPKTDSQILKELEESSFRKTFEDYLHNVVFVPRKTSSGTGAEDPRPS
Chain of Insulin receptor (Homo sapiens) (P06213 763-1382 limits assumed): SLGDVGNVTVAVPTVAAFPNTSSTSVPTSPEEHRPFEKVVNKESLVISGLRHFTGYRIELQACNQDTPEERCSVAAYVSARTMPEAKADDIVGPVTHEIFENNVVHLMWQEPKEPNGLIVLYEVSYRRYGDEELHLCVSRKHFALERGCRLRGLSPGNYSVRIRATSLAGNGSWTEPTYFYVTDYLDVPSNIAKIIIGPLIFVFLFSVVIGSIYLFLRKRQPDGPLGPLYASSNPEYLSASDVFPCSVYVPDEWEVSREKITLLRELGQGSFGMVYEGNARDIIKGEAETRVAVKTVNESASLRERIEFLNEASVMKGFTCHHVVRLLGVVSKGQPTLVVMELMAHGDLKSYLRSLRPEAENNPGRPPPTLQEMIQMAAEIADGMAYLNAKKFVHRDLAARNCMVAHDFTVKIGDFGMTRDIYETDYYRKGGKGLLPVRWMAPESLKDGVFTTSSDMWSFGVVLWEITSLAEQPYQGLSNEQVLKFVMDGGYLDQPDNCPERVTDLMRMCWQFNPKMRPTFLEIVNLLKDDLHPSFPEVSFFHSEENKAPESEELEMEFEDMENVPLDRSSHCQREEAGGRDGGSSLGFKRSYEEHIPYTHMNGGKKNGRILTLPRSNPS

Turning to `O=[N+]([O-])c1ccc(-c2nc(-c3ccc(F)cc3)c(-c3ccncc3)[nH]2)cc1`, the residual activity (in general, the signal under treatment as a percentage of the control signal) amounted to 76% in assay [1]; 61% in [2]; 59% in [3]; 97% in assay [4]; 105% in assay [5]; 119% in [6]. Further, the residual activity came out at 99% in assay [7], 129% in assay [8], 111% in [9] and 107% in assay [10].

Source of the values: ChEMBL document CHEMBL2218924, “A broad activity screen in support of a chemogenomic map for kinase signalling research and drug discovery” (Biochem J, 2013).
